Experimental data: PubChem BioAssay AID1159580 (chemical genetic matrix, 2015)
Hit rate of the full screen: of about 5,500 compounds, about 2,000 (36%) were called active. About 18% were inconclusive and are not listed. No stated cut-off is given here; in the data, active means normalized growth mostly below about 0.91 (no sharp cut-off); inconclusive means no clear call, values can overlap the other calls; inactive means mostly above about 0.92. Some of the results follow.

Assay: chemical genetic growth profiling, strain panel (AID 1159580);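 further: tested at 20 µM; growth read once vehicle control cultures reached saturation at 30 °C; 1 = growth at the plate median or of vehicle wells; lower values mean less growth of the strain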
Settings: growth OD

Measured: normalized growth

COc1cc2occ(-c3ccccc3)c(=O)c2c(OC)c1C
inactive: S. cerevisiae deletion strains, locus YJR043C, strain POL32, hits give low values 0.937 | S. cerevisiae deletion strains, locus YJR075W, strain HOC1, hits give low values 0.908 | S. cerevisiae deletion strains, locus YKL009W, strain mrt4, hits give low values 0.941 | S. cerevisiae deletion strains, locus YKL068W, hits give low values 0.965 | S. cerevisiae deletion strains, locus YKL085W, strain MDH1 (second series), hits give low values 0.952 | S. cerevisiae deletion strains, locus YKL085W, strain MDH1, hits give low values 0.952 | S. cerevisiae deletion strains, locus YKL160W, strain elf1, hits give low values 0.969 | S. cerevisiae deletion strains, locus YKL190W, strain CNB1, hits give low values 0.961 | S. cerevisiae deletion strains, locus YKR026C, strain gcn3, hits give low values 0.973 | S. cerevisiae deletion strains, locus YKR091W, strain srl3, hits give low values 0.976 | S. cerevisiae deletion strains, locus YLL001W, strain dnm1, hits give low values 0.98 | S. cerevisiae deletion strains, locus YLL026W, hits give low values 0.971 | S. cerevisiae deletion strains, locus YLL041C, strain sdh2, hits give low values 0.976 | S. cerevisiae deletion strains, locus YLR027C, strain aat2, hits give low values 0.979 | S. cerevisiae deletion strains, locus YLR039C, strain RIC1, hits give low values 0.763 | S. cerevisiae deletion strains, locus YLR058C, strain SHM2, hits give low values 0.951 | S. cerevisiae deletion strains, locus YLR102C, strain apc9, hits give low values 0.96 | S. cerevisiae deletion strains, locus YLR221C, strain rsa3, hits give low values 0.979 | S. cerevisiae deletion strains, locus YLR258W, strain gsy2, hits give low values 0.97 | S. cerevisiae deletion strains, locus YLR262C, strain YPT6, hits give low values 0.725 | S. cerevisiae deletion strains, locus YLR320W, strain mms22, hits give low values 0.902 | S. cerevisiae deletion strains, locus YLR330W, strain CHS5, hits give low values 0.957 | S. cerevisiae deletion strains, locus YLR342W, strain FKS1, hits give low values 0.968 | S. cerevisiae deletion strains, locus YLR357W, strain rsc2, hits give low values 0.97 | S. cerevisiae deletion strains, locus YLR370C, strain arc18, hits give low values 0.962 | S. cerevisiae deletion strains, locus YLR371W, strain rom2, hits give low values 0.923 | S. cerevisiae deletion strains, locus YLR384C, strain iki3, hits give low values 0.976 | S. cerevisiae deletion strains, locus YML016C, strain PPZ1, hits give low values 0.956 | S. cerevisiae deletion strains, locus YML120C, strain ndi1, hits give low values 0.951 | S. cerevisiae deletion strains, locus YML124C, strain tub3, hits give low values 0.942 | S. cerevisiae deletion strains, locus YMR058W, strain fet3, hits give low values 0.97 | S. cerevisiae deletion strains, locus YMR078C, strain ctf18, hits give low values 0.927 | S. cerevisiae deletion strains, locus YMR125W, strain sto1, hits give low values 1 | S. cerevisiae deletion strains, locus YMR129W, hits give low values 0.981 | S. cerevisiae deletion strains, locus YMR205C, strain PFK2, hits give low values 0.932 | S. cerevisiae deletion strains, locus YMR231W, strain pep5, hits give low values 0.998 | S. cerevisiae deletion strains, locus YMR263W, strain SAP30, hits give low values 0.926 | S. cerevisiae deletion strains, locus YMR307W, strain GAS1, hits give low values 0.665 | S. cerevisiae deletion strains, locus YNL067W, strain RPL9B, hits give low values 0.95 | S. cerevisiae deletion strains, locus YNL128W, strain TEP1, hits give low values 0.963 | S. cerevisiae deletion strains, locus YNL153C, strain GIM3, hits give low values 0.991 | S. cerevisiae deletion strains, locus YNL209W, strain ssb2, hits give low values 0.988 | S. cerevisiae deletion strains, locus YNL233W, strain BNI4, hits give low values 0.908 | S. cerevisiae deletion strains, locus YNL248C, strain rpa49, hits give low values 0.98 | S. cerevisiae deletion strains, locus YNL250W, strain rad50, hits give low values 0.956 | S. cerevisiae deletion strains, locus YNL271C, strain bni1, hits give low values 0.937 | S. cerevisiae deletion strains, locus YNL298W, strain CLA4, hits give low values 0.946 | S. cerevisiae deletion strains, locus YNL322C, strain KRE1 (second series), hits give low values 0.991 | S. cerevisiae deletion strains, locus YNL322C, strain KRE1, hits give low values 0.965 | S. cerevisiae deletion strains, locus YNR049C, strain mso1, hits give low values 0.985 | S. cerevisiae deletion strains, locus YNR052C, strain pop2, hits give low values 0.933 | S. cerevisiae deletion strains, locus YOL006C, strain TOP1, hits give low values 0.787 | S. cerevisiae deletion strains, locus YOL012C, strain htz1 0.865 | S. cerevisiae deletion strains, locus YOR001W, strain rrp6, hits give low values 1 | S. cerevisiae deletion strains, locus YOR061W, strain CKA2, hits give low values 0.96 | S. cerevisiae deletion strains, locus YOR069W, strain VPS5, hits give low values 0.968 | S. cerevisiae deletion strains, locus YOR070C, strain gyp1, hits give low values 0.982 | S. cerevisiae deletion strains, locus YOR080W, strain dia2, hits give low values 1 | S. cerevisiae deletion strains, locus YOR083W, strain WHI5, hits give low values 0.965 | S. cerevisiae deletion strains, locus YOR106W, strain vam3, hits give low values 0.953 | S. cerevisiae deletion strains, locus YOR136W, strain idh2, hits give low values 0.952 | S. cerevisiae deletion strains, locus YOR144C, strain elg1, hits give low values 0.946 | S. cerevisiae deletion strains, locus YOR265W, strain rbl2, hits give low values 0.962 | S. cerevisiae deletion strains, locus YOR270C, strain vph1, hits give low values 0.801 | S. cerevisiae deletion strains, locus YOR290C, strain snf2, hits give low values 0.919 | S. cerevisiae deletion strains, locus YOR316C, strain cot1, hits give low values 0.937 | S. cerevisiae deletion strains, locus YPL051W, strain arl3, hits give low values 0.942 | S. cerevisiae deletion strains, locus YPL055C, strain LGE1, hits give low values 0.888 | S. cerevisiae deletion strains, locus YPL078C, strain atp4, hits give low values 0.956 | S. cerevisiae deletion strains, locus YPL106C, strain sse1, hits give low values 0.993 | S. cerevisiae deletion strains, locus YPL240C, strain hsp82, hits give low values 0.969 | S. cerevisiae deletion strains, locus YPL241C, strain CIN2, hits give low values 0.959 | S. cerevisiae deletion strains, locus YPR119W, strain clb2, hits give low values 0.959 | S. cerevisiae deletion strains, locus YPR141C, strain kar3, hits give low values 0.944 | S. cerevisiae deletion strains, locus YPR163C, strain tif3, hits give low values 0.937 | S. cerevisiae deletion strains, locus YPR167C, strain met16, hits give low values 0.942 | S. cerevisiae deletion strains, strain wtn01, hits give low values 0.916 | S. cerevisiae strains, strain wild type, hits give low values 0.928
active: S. cerevisiae deletion strains, locus YKR001C, strain vps1, hits give low values 0.855 | S. cerevisiae deletion strains, locus YLR262C, strain YPT6 (second series), hits give low values 0.766 | S. cerevisiae deletion strains, locus YLR268W, strain sec22, hits give low values 0.873 | S. cerevisiae deletion strains, locus YLR342W, strain FKS1 (second series), hits give low values 0.714 | S. cerevisiae deletion strains, locus YLR418C, strain cdc73, hits give low values 0.788 | S. cerevisiae deletion strains, locus YML032C, strain rad52, hits give low values 0.898 | S. cerevisiae deletion strains, locus YMR223W, strain ubp8, hits give low values 0.885 | S. cerevisiae deletion strains, locus YNL071W, strain lat1, hits give low values 0.819 | S. cerevisiae deletion strains, locus YNL307C, strain MCK1, hits give low values 0.664 | S. cerevisiae deletion strains, locus YOL147C, strain pex11, hits give low values 0.923 | S. cerevisiae deletion strains, locus YOR184W, strain ser1, hits give low values 0.742
